Experimental data: PubChem BioAssay AID624330 (Southern Research Specialized Biocontainment Screening …, 2012)
In all, about 340,000 compounds went through this assay and about 2,100 (0.62%) were called active.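 How the source made its calls: active means first-screen hits whose inhibition reached a set limit at any dose in the follow-up dose series; inconclusive means inhibition above the set first-screen limit but never retested; inactive means the rest.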 These entries were drawn from the full list. Measured potencies and affinities stand elsewhere.

What follows are molecules tested against Rac GTPase-activating protein 1 (Homo sapiens) (UniProt Q9H0H5) (assay: blockers of MgcRacGAP-driven Rac1 GTP hydrolysis – biochemical, ADP Hunter fluorescence, primary and confirmatory, confirmation (AID 624330;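 further: fluorescence reports GDP produced by GAP-driven GTP hydrolysis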)). Conditions: MgcRacGAP-stimulated Rac1 GTP hydrolysis, at 30 µM, hits give high values, GST-tagged Rac1 F28L mutant substrate.
Sequence of Rac GTPase-activating protein 1 (Homo sapiens) (Q9H0H5 whole entry, looked up): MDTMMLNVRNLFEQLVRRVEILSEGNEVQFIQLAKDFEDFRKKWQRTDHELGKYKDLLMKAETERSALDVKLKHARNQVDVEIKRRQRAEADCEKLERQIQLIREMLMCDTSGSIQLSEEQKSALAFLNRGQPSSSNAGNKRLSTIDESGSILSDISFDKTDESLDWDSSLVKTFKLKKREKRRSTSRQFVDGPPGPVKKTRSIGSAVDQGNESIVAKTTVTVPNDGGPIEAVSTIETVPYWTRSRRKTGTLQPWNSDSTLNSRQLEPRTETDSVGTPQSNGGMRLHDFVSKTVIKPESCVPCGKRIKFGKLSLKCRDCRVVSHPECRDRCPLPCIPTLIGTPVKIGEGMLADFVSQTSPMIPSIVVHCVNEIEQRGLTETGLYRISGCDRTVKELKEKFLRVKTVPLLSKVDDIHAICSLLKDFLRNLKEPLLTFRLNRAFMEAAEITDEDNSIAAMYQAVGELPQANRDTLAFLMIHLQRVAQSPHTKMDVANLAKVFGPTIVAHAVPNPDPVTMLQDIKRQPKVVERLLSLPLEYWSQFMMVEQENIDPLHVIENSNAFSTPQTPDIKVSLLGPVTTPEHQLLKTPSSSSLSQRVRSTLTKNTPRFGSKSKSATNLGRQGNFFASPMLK

inhibition, inactive:
O=c1[nH]cc(S(=O)(=O)N2CCN(c3ccc(F)cc3)CC2)c(=O)[nH]1 2.66%
Cc1cc(C(=O)Nc2nccs2)c2cc(F)ccc2n1 4.04%
O=C(Nc1cccc(S(=O)(=O)N2CCCCC2)c1)c1ccco1 -7.5%
O=C(CNCc1ccco1)Nc1cc(S(=O)(=O)N2CCOCC2)ccc1N1CCCC1 24.8%
O=C(COC(=O)c1ccco1)Nc1cccc(S(=O)(=O)N2CCCCC2)c1 0.12%
Cc1ccc(S(=O)(=O)N2CCCCC2)cc1NC(=O)c1ccco1 15.5%
Cc1ccc(S(=O)(=O)N2CCOCC2)cc1C(=O)NCc1cccnc1 5.2%
Cc1ccc(S(=O)(=O)N2CCOCC2)cc1NC(=O)CNCc1ccccc1Cl 8.04%
COc1ccc(CNC(N)=O)cc1OC 5.81%
CN(C)S(=O)(=O)c1ccc(NC(=O)CN2C(=O)NC3(CCCC3)C2=O)cc1 4.79%
CCCN(C(=O)c1c(CC)noc1C)c1c(N)n(Cc2ccccc2)c(=O)[nH]c1=O 7.17%
CC1(NC(=O)N2CCCCC2)CCS(=O)(=O)C1 (centres undefined) 6.45%
O=C1CC(c2ccc(F)cc2)CC(O)=C1C=NCCN1CCNCC1 (centres undefined) 10.7%
COc1ccc(-c2csc3ncnc(N4CCN(c5ccccc5OC)CC4)c23)cc1 8.39%
O=C(OCC(=O)N1CCN(C(=O)c2ccco2)CC1)c1ccc(Cl)nc1 2.2%
COCCNC(=O)c1ccc(N2CC3CC(C2)c2cccc(=O)n2C3)c(NC(=O)c2cc(OC)cc(OC)c2)c1 (centres undefined) 10.3%
COc1ccc(CNC(=O)C2CCC(=O)N(CC3CCCCC3)C2)cc1 (centres undefined) 8.55%
O=C(NN1C(=O)c2ccccc2NC1c1ccc([N+](=O)[O-])o1)c1ccc(Br)cc1 (centres undefined) 5.26%
O=C(Cn1c(NCCO)nc2ccccc21)NCCc1ccccc1 0.41%
Nc1nnc(SCC(=O)N2CCN(c3ccccc3)CC2)s1 2.87%
Cc1nc(Cc2ccccc2)sc1CC#N -3.31%
CC(C)CC(NC(=O)C(Cc1ccc(OCc2ccccc2)cc1)NC(=O)OC(C)(C)C)C(N)=O (centres undefined) 10.6%
COc1ccc(CC(=O)Nc2nc(C)cs2)cc1 12%
Cc1csc(NC(=O)CSc2nc(C)cs2)n1 3.74%
COc1ccc(-n2nnnc2SCC(=O)N2CCN(C(=O)c3ccco3)CC2)cc1OC 7.68%
CCCCNC(=O)CSc1nc2ccccc2n1S(=O)(=O)c1ccc(Br)cc1 2.01%
Nc1nnnn1/N=C/c1cccc(O)c1 5.38%
Cc1n[nH]c(=O)n(N=Cc2cccs2)c1=O 7.77%
O=[N+]([O-])c1ccccc1/C=N/n1c(C(F)(F)F)n[nH]c1=S 16.4%
Cc1cc(C)n(/N=C/c2cccc(O)c2)c(=O)c1C(N)=O 10.6%
Cc1ccsc1/C=N/n1c(-c2cc(-c3ccccc3)n[nH]2)n[nH]c1=S 11.8%
Cc1ccc(-c2n[nH]c(=S)n2/N=C/c2sccc2C)cc1 5.68%
O=[N+]([O-])c1ccccc1/C=N/n1c(-c2ccccc2)n[nH]c1=S 16.3%
S=c1[nH]nc(-c2cc(-c3ccccc3)n[nH]2)n1/N=C/c1cccs1 16.3%
C#CCOCCOCCOCCNc1nc(N2CCN(C(=O)[C@H](CCCCN)n3cc(CN)nn3)CC2)nc(N2CCN(C(=O)[C@H](CCCN=C(N)N)n3cc(C(N)[C@H](C)CC)nn3)CC2)n1 (some centres undefined) 7.55%
C/C(=N/OC(=O)c1ccccc1Br)c1ccc(C)cc1 6.4%
O=C(CN1CCCCCC1)Nc1cc([N+](=O)[O-])ccc1Cl 5.34%
Cc1cnc(NC(=O)c2cccc(S(=O)(=O)N3CCOCC3)c2)s1 1.86%
O=C(CCCOc1ccc(Cl)cc1Cl)N/N=C/c1ccc(Cl)cc1 10.9%
O=C1CC2(CCN(C(=O)c3ccccc3[N+](=O)[O-])CC2)Oc2ccccc21 -0.23%
CCOC(=O)c1ccc(N2C(=O)[C@@H](c3ccccc3)[C@H]2c2ccccc2)cc1 -2.09%
S=c1[nH]nc(-c2ccccn2)n1/N=C/c1ccc(Br)s1 18.4%
S=c1[nH]nc(-c2cc(-c3ccccc3)n[nH]2)n1/N=C/c1ccc(Br)s1 20.5%
CCCOc1cccc(/C=N/NC(=O)c2csc(C)c2C)c1 4.91%
CCOC(=O)N1CCN(CCc2ccccc2)CC1 7.1%
CC(C)[C@H](NC(=O)c1ccc(Cl)cc1)C(=O)Nc1cccc(S(=O)(=O)N2CCOCC2)c1 12.2%
O=C1ON=C(c2ccccc2)/C1=C/c1ccccc1 5.86%
O=C1ON=C(c2ccccc2)/C1=C/c1ccc(O)cc1 27.7%
COc1ccc(/C=C2\C(=O)ON=C2c2ccccc2)cc1OC 16.1%
CCOc1cc(/C=C2/C(=O)ON=C2C)cc(Br)c1O 29.1%
COc1ccc(/C=C2/C(=O)ON=C2c2ccccc2)cc1OC 15.4%
CCOc1cc(/C=C2\C(=O)ON=C2c2ccccc2)ccc1OC 24.3%
CN(C)c1cccc(NC(=O)CCc2ccccc2)c1 2.65%
C[C@H](CO)N1C[C@H](C)[C@H](CN(C)C(=O)CCC(F)(F)F)OCc2cnnn2CCCC1=O 6.43%
C=CCSc1nnc(-c2ccncc2)n1-c1ccc(OCC)cc1 6.74%
CC1CCN(S(=O)(=O)c2ccc(C(=O)NCc3cccnc3)cc2)CC1 -0.6%
C/C(CC(=O)Nc1cccc2c1CCCC2)=N\NC(=O)c1ccccc1N 5.83%
CC(C)(C)CC(=O)Nc1nnc(SCC(=O)NC2CCCC2)s1 4.93%
CC(C)OC(=O)c1c(NC(=O)c2cnn3c2NC(c2ccccc2)CC3C(F)(F)F)sc2c1CCCC2 (centres undefined) 10.2%
